Where “and” joins values, the source holds several entries; their conditions need not be identical. Equal entries are not always repeated. This is part of a sample that, as a whole, favours compounds with a hit. Of some 83,000 tested, about 20% had one in any assay.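 Interpretation: 100, growth as untreated; towards 0, rising growth inhibition; 0, no net growth; 0 to -100, cell death. Compounds scoring below 10 were considered active.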
How the values were obtained:
Experiment in all cases: NCI-60 one-dose screen, 48 h (100 = growth as untreated, 0 = no growth, -100 = all killed)
Details in all cases: 10 µM unless noted
NCI-H23 lung = system: NCI-H23 lung
NCI-H226 lung = system: NCI-H226 lung
NCI-H322M lung = system: NCI-H322M lung
HOP-62 NSCLC = system: HOP-62 NSCLC
NCI-H460 lung = system: NCI-H460 lung
HOP-92 NSCLC = system: HOP-92 NSCLC
NCI-H522 lung = system: NCI-H522 lung
A549/ATCC NSCLC = system: A549/ATCC NSCLC
786-0 renal = system: 786-0 renal
COLO 205 colon = system: COLO 205 colon
DU-145 prostate = system: DU-145 prostate
K-562 leukemia = system: K-562 leukemia
MALME-3M melanoma = system: MALME-3M melanoma
MDA-MB-231 breast = system: MDA-MB-231 breast
RXF 393 renal = system: RXF 393 renal
SF-268 CNS = system: SF-268 CNS
SF-295 CNS = system: SF-295 CNS
SF-539 CNS = system: SF-539 CNS
UACC-257 melanoma = system: UACC-257 melanoma
M14 melanoma = system: M14 melanoma

Measured: growth

OCCS
inactive: NCI-H23 lung 93.7% | NCI-H226 lung 98.8% | NCI-H322M lung 101% | HOP-62 NSCLC 97.3% | NCI-H460 lung 106% | HOP-92 NSCLC 95.2% | NCI-H522 lung 102% | A549/ATCC NSCLC 95.1% | 786-0 renal 94.2% | COLO 205 colon 107% | DU-145 prostate 104% | K-562 leukemia 91.4% | MALME-3M melanoma 101% | MDA-MB-231 breast 99.3% | RXF 393 renal 110% | SF-268 CNS 99.5% | SF-295 CNS 101% | SF-539 CNS 100% | UACC-257 melanoma 90.9% | M14 melanoma 97.6%

Oc1cccnc1CN1CCOCC1
inactive: NCI-H23 lung 110% and 95.7% | NCI-H226 lung 99.1% and 95.7% | NCI-H322M lung 98.3% and 102% | HOP-62 NSCLC 96.6% and 92.7% | NCI-H460 lung 114% and 109% | HOP-92 NSCLC 88.4% and 84.8% | NCI-H522 lung 93.8% and 120% | A549/ATCC NSCLC 102% and 96.5% | 786-0 renal 105% and 101% | COLO 205 colon 102% and 110% | DU-145 prostate 108% and 116% | K-562 leukemia 108% and 105% | MALME-3M melanoma 106% | MDA-MB-231 breast 104% and 86.9% | RXF 393 renal 114% and 112% | SF-268 CNS 106% and 116% | SF-295 CNS 111% and 105% | SF-539 CNS 92.6% and 94.9% | UACC-257 melanoma 99.6% and 98.2% | M14 melanoma 109% and 103%

CCCC(=O)Oc1ccc2ccccc2c1
inactive: NCI-H23 lung 98.7% | NCI-H226 lung 103% | NCI-H322M lung 109% | HOP-62 NSCLC 89.9% | NCI-H460 lung 98% | HOP-92 NSCLC 89.5% | NCI-H522 lung 96.8% | A549/ATCC NSCLC 97.3% | 786-0 renal 101% | COLO 205 colon 99.2% | DU-145 prostate 111% | K-562 leukemia 95.7% | MALME-3M melanoma 111% | MDA-MB-231 breast 95.8% | RXF 393 renal 112% | SF-268 CNS 105% | SF-295 CNS 96.7% | SF-539 CNS 98.3% | UACC-257 melanoma 90.8% | M14 melanoma 97.5%

CCCC(=O)OCC(COC(=O)CCC)OC(=O)CCC
inactive: NCI-H23 lung 104% | NCI-H226 lung 94.5% | NCI-H322M lung 93.9% | HOP-62 NSCLC 98.6% | NCI-H460 lung 101% | HOP-92 NSCLC 87.3% | NCI-H522 lung 99.1% | A549/ATCC NSCLC 94.9% | 786-0 renal 102% | COLO 205 colon 111% | DU-145 prostate 111% | K-562 leukemia 97.7% | MALME-3M melanoma 107% | MDA-MB-231 breast 109% | RXF 393 renal 110% | SF-268 CNS 104% | SF-295 CNS 99.9% | SF-539 CNS 103% | UACC-257 melanoma 95.5% | M14 melanoma 102%

NNC(=O)Nc1ccccc1
inactive: NCI-H23 lung 100% | NCI-H226 lung 95.2% | NCI-H322M lung 96.1% | HOP-62 NSCLC 103% | NCI-H460 lung 104% | HOP-92 NSCLC 90.8% | NCI-H522 lung 107% | A549/ATCC NSCLC 113% | 786-0 renal 99.8% | COLO 205 colon 99.1% | DU-145 prostate 106% | K-562 leukemia 102% | MALME-3M melanoma 99.6% | MDA-MB-231 breast 91.2% | RXF 393 renal 108% | SF-268 CNS 100% | SF-295 CNS 96.3% | SF-539 CNS 97% | UACC-257 melanoma 108% | M14 melanoma 107%
